Bioassay records deposited in PubChem BioAssay by National Center for Advancing Translational Sciences (NCATS).
TrxR1 inh – inhibitors of rat thioredoxin reductase 1; O89049; recombinant rTrxR1, NADPH fluorescence consumption, selenite substrate; Potency, µM (highest dose often 114 µM), for the others: at the highest dose activity change, negative = inhibition, hits mostly inhibitors; actives 1% (n = 390,000); AID 588453; note: potency is the fitted concentration of half-maximal effect; nearly all actives have a fitted effect of over 65% in size
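Rat TrxR1 (90 nM in the dispensed reagent) was pre-reduced with 400 uM NADPH for 5 min at room temperature, then incubated with compound for 15 min. After 400 uM selenite was added, NADPH fluorescence (Ex 340/Em 450 nm) was followed for 8 min.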
GALK inh – blocks human galactokinase activity; P51570; Purified GALK, Kinase-Glo residual ATP luminescence; Potency, µM (highest dose often 57.5 µM), inactives show at the top dose activity change, negative = inhibition, actives largely listed as inhibitors; actives 0.007% (n = 270,000); AID 1868; note: potency is the fitted concentration of half-maximal effect
Target sequence (P51570 whole entry, looked up): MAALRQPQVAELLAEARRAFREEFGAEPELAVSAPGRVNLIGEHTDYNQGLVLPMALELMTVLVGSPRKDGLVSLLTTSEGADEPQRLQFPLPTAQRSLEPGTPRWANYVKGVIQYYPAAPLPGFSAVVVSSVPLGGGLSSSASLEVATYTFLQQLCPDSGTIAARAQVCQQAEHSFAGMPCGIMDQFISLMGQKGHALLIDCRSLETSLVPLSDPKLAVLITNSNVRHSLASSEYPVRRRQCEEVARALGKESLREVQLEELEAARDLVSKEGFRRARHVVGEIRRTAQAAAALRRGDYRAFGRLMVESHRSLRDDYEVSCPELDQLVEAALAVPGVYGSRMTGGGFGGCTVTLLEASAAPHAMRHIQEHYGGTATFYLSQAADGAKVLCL
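ATP-depletion format; final 35 uM ATP, 100 uM D-galactose, 5 nM enzyme; pH 8.0 HEPES/Mg2+ buffer; 60 min RT; luminescence read 10 min after detection reagent.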
TrxR1 substrate – rat thioredoxin reductase 1 substrate activity; O89049; purified TrxR1 substrate turnover, NADPH consumption readout; Potency, µM (top dose mostly 114 µM), for inactives: at the highest dose activity change, negative = substrate turnover; actives 0.01% (n = 390,000); AID 588456; note: potency is the fitted concentration of half-maximal effect; nearly all actives have a fitted effect of over 50% in size
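Rat TrxR1, dispensed at 90 nM, was prereduced with 400 uM NADPH (final) for 5 min at ~22 deg C, then incubated with compound 15 min before 400 uM selenite. A first-read NADPH fluorescence drop versus no-compound background flagged substrates.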
Gal4-VP16 FLuc – inhibits Gal4-VP16 luciferase reporter, ROR gamma counter-screen; Drosophila S2 Gal4-VP16 UAS-luciferase, luminescence, 20 h; Potency, µM (top dose mostly 53.6 µM), for the others: at the highest dose activity, negative = inhibition, most hits filed as inhibitors; actives 3.5% (n = 310,000);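 note: Gal4-VP16 expression switched on by copper sulfate through the metallothionein promoter; potency is the fitted concentration of half-maximal effect; nearly all actives have a fitted effect of over 50% in size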
Coupling enz – counter-screen for Giardia aldolase inhibitors: coupling enzyme system; coupling enzyme system counterscreen, AmpLite Red fluorescence; actives 0.67% (n = 290,000); AID 2472; activity change, negative = inhibition, % at 58.2 µM, hits read low; in the data active = activity change below about -30%
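Counterscreen lacking aldolase: glyceraldehyde-3-phosphate coupling-enzyme reagent preincubated 10 min at RT with compound (at 57.5 uM final), then substrate/coupling system with AmpLite Red added; fluorescence read at 525/598 nm after 20 min RT.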
RORg inh – inhibitors of mouse ROR gamma transcriptional activity. P51450. Drosophila S2 Gal4-RORgamma UAS-luciferase reporter, 20 h. Potency, µM (top dose mostly 53.6 µM), for the others: at the highest dose activity change, negative = inhibition, most hits filed as inhibitors. actives 5.4% (n = 310,000). AID 2551; note: potency is the fitted concentration of half-maximal effect; nearly all actives have a fitted effect of over 60% in size
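Schneider cells (Drosophila), stable Gal4 DBD–ROR gamma + UAS-luc; 1 hr cmpd preincubation; Cu2+ induction 700 uM final; 20 hr ambient; luminescence.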
Numbers without * were called inactive; ? = inconclusive; . = not tested or not shown; [ ] = another dose, or the depositor's remark. A selection: hits, their analogues and other compounds. The true share with any hit is near 5.9%. Unless noted, calls come from the whole dose curve; as a rule, active = well fitted curve in the direction sought with a large enough effect; inconclusive = small, poorly fitted or top-dose-only effect, or another doubt; inactive = no such curve, though single readings can be large; an effect the other way counts as inactive or inconclusive. % is set by controls: 0 for no effect and ±100 for the full control effect.

SMILES | TrxR1 inh | GALK inh | TrxR1 substrate | Gal4-VP16 FLuc | Coupling enz | RORg inh
Cc1nnc(NC(=O)CSc2nnc(CCc3nc4ccccc4[nH]3)n2C)s1 | -7.0% | 0.9% | -10.4% | 0.5% | 1.7 | -13.1%
COc1ccc(-n2c(N)c(-c3nc4ccccc4n3C)sc2=S)cc1 | -8.3% | -0.1% | -11.3% | -13.1% | 0.5 | 6.31µM*
Cc1ccoc1C(=O)Nc1ccc(CC(=O)O)cc1 | 11.5%[57.1 µM] | -0.6% | 8.5%[57.1 µM] | ? | 0.4 | 0.501µM*
COCCNC(=O)c1ccccc1NC(=O)c1ccc(OC)c(OC)c1 | -7.8% | 0.1% | -5.1% | 2.0% | 1.3 | -9.4%
Cc1ccc(S(=O)(=O)CCC(=O)OCC(=O)NC(=O)c2ccccc2)cc1 | 8.9% | . | 4.4% | . | . | .
O=C(c1ccc(Cl)cc1)C1CCCN(Cc2cnn(-c3ccccc3)c2)C1 (stereo not drawn) | -2.0%[57.1 µM] | 0.9% | -9.7% | 8.1% | 0.0 | 1.1%
O=C1C2C3CCCC3=C3CCCC3C2C(=O)N1c1ccc(F)cc1 (stereo not drawn) | 3.5%[57.1 µM] | 2.3% | 4.5%[57.1 µM] | -5.2% | 0.8 | -23.5%
COc1cc(OC)c(OC)cc1/C=C/c1ccc2ccccc2n1 | -26.2% | . | 4.7%[0.0914 µM] | . | . | .
CCCCNC(=S)Nc1cccc2cnccc12 | ? | 3.4% | 9.1% | -4.3% | -18.2 | -36.6%
COc1cccc(NC(=O)/C=C/c2ccco2)c1 | -68.8% | -0.4% | -6.7% | 8.3% | -7.3 | 26.9%
O=C(/C=C/c1ccco1)N1CCN(c2ncccn2)CC1 | 39.8µM* | 1.0% | -9.1% | -7.3% | -0.6 | 2.0%
O=C(N/N=C/c1ccc(Br)s1)c1ccccn1 | -7.9% | 2.0% | 1.4%[57.1 µM] | 3.98µM* | 1.9 | ?
O=S(=O)(NCC(c1ccco1)S(=O)(=O)c1cccs1)c1ccc(F)c(C(F)(F)F)c1 (stereo not drawn) | 0.447µM* | . | -2.7%[57.1 µM] | . | . | .
Cc1sc(N/N=C/c2ccco2)nc1-c1ccccc1 | 11.7% | 1.0% | -6.5% | ? | -2.6 | 11.2µM*
Fc1ccccc1/C=N/n1c(C2CCCCC2)n[nH]c1=S | 1.9% | -2.7% | -0.3% | ? | -2.5 | 11.2µM*
O=C(NC(=S)Nc1ccc(O)cc1)c1ccccc1Cl | ? | -1.2% | -0.1% | -16.8% | 1.8 | -40.6%
CCCCC1=CC2=CC(=O)C(C)(OC(=O)CC)C(=O)C2=CN1c1ccncc1 (stereo not drawn) | . | . | . | . | 1.5 | .
CC(/C=C/c1ccco1)=N/NC(=O)Cc1cccs1 | 39.8µM* | -1.3% | -12.9% | ? | -0.5 | -42.3%
COc1ccc2cc(/C(C)=N/NC(=S)Nc3cc(S(=O)(=O)N4CCOCC4)ccc3N3CCOCC3)ccc2c1 | . | 0.5% | . | 8.1%[10 µM] | 0.0 | 6.31µM*
S=C(Nc1ccc(Cl)cc1)c1nc2ccccc2s1 | 14.7%[57.1 µM] | 1.0% | 7.2%[57.1 µM] | 1.41µM* | -0.1 | 0.316µM*
COC(=O)Sc1nnc(-c2ccc(Br)cc2)o1 | . | -5.4% | . | 6.8% | 12.5 | 17.8µM*
C/C(=N/NC(N)=S)c1ccc(Br)s1 | -19.4% | 1.8% | -2.5% | 5.01µM* | -2.2 | 1.12µM*
Cc1ccc(C(=O)NNC(=O)CCCN2C(=O)/C(=C/c3ccccc3Cl)SC2=S)cc1 | -12.7% | 0.7% | -8.4% | 3.16µM* | -0.3 | 2.82µM*
Cc1nc(C(=O)NNC(=O)c2ccc(Cl)cc2)c(C(F)(F)F)o1 | 19.1%[57.1 µM] | 3.8% | 3.2%[57.1 µM] | ? | -3.4 | 11.2µM*
CCCCOc1cccc(C(=O)Nc2cc3nn(-c4ccc(F)cc4)nc3cc2C)c1 | 36.5%[11.4 µM] | . | 23.1% | . | . | .
COc1cc(C2=NC(CO)(CO)CO2)cc(OC)c1OC | 0.2%[57.1 µM] | 4.9% | 5.6%[57.1 µM] | 4.0% | 4.3 | -14.3%
CN(Cc1ccccc1)c1c([N+](=O)[O-])c(=O)n(C)c2ccccc12 | 21.4% | -5.0% | -1.3% | -2.5% | -4.5 | -11.2%
